{"source": "the supplement of paper PMC7724964", "data": [{"target": "CBX3 109-173 Chromo_shadow (domain begin residue: 109, domain end residue: 173), Q13185", "sequence (Q13185 whole entry, the tested form may be a part)": "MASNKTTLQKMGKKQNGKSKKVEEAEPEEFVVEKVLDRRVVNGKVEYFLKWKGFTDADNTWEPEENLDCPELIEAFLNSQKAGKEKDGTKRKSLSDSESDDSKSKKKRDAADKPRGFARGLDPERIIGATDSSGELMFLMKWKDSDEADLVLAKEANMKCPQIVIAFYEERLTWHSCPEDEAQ", "assay": "phage ELISA signal ratio (GST-PRM binding over GST background); higher = stronger binding of peptide-phage to the PRM", "experimental": "(§1)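 Phage-displayed random hexadecapeptides (Cys-free, flanked by invariant Gly linkers, fused to the M13 P8 major coat protein) were selected over 5 rounds against GST-fused human PRM domains. Individual clones from rounds 4-5 were tested by phage ELISA, and positive clones binding the target but not GST were sequenced. Values are the ELISA signal ratio of target over background (GST); the background signal is given separately.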", "values": [{"binder": "WIENWSVSPWDLTNPF", "phage ELISA signal ratio": 4.99}]}, {"target": "T1, ARID4A 568-634 Tudor-knot (domain begin residue: 568, domain end residue: 634), P29374", "T1 chain": "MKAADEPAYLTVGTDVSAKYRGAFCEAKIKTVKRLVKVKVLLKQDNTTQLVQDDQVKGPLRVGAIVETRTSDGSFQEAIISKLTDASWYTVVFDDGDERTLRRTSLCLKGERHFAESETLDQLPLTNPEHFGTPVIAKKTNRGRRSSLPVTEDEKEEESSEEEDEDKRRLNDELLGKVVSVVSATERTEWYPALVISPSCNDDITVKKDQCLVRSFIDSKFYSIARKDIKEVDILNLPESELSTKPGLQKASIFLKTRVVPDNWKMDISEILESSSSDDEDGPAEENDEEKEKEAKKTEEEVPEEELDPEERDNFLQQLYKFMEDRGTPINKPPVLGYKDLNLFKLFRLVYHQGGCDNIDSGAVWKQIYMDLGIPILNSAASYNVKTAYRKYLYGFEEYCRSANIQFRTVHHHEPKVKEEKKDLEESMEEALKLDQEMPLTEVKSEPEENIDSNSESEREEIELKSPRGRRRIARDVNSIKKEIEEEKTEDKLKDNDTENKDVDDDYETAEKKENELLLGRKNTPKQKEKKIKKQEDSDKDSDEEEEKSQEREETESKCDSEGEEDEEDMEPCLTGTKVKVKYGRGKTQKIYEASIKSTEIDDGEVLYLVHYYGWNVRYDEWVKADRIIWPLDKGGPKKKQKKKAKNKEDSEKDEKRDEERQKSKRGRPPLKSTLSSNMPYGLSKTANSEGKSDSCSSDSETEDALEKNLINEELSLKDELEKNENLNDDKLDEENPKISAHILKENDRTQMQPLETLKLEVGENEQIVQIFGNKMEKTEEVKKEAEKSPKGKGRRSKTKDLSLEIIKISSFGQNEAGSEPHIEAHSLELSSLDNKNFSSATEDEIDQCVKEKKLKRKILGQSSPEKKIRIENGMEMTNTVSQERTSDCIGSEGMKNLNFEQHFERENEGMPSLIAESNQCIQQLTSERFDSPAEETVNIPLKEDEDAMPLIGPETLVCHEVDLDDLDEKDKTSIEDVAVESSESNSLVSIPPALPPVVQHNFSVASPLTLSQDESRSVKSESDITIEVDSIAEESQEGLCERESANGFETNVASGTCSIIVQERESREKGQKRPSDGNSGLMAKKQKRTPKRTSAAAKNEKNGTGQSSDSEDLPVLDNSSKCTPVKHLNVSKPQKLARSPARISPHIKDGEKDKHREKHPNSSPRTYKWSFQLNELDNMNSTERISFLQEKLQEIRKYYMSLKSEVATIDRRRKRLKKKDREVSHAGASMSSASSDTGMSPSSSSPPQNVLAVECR", "assay": "phage ELISA signal ratio (GST-PRM binding over GST background); higher = stronger binding of peptide-phage to the PRM", "experimental": "as §1", "values": [{"binder": "DGWGWDHIEIEMPYEE", "phage ELISA signal ratio": 12.4}, {"binder": "PWDEIWEDMIEWPLPQ", "phage ELISA signal ratio": 9.72}]}, {"target": "T2, SND1 650-910 TUDOR+SNase (domain begin residue: 650, domain end residue: 910), Q7KZF4", "T2 chain": "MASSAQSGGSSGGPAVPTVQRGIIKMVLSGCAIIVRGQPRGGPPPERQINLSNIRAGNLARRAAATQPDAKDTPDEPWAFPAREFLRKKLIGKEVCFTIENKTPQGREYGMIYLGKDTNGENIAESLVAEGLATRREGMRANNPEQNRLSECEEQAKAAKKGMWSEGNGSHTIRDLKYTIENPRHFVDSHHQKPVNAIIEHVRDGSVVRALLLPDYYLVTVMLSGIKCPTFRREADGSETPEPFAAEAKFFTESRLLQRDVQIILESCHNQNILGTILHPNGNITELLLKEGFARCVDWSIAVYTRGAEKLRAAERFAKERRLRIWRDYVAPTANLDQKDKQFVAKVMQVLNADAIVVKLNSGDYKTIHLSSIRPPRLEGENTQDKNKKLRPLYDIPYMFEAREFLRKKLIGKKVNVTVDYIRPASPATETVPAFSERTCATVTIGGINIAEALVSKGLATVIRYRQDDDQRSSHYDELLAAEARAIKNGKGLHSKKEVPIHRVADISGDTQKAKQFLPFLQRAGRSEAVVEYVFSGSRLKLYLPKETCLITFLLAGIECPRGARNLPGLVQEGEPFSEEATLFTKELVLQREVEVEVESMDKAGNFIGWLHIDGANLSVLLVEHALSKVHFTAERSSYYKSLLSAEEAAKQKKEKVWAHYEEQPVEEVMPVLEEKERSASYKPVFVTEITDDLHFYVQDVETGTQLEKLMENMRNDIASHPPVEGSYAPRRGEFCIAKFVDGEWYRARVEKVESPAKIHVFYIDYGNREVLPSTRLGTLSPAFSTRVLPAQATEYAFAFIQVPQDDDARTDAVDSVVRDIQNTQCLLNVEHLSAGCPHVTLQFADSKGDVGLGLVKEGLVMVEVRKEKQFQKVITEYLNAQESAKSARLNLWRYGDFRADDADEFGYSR", "assay": "phage ELISA signal ratio (GST-PRM binding over GST background); higher = stronger binding of peptide-phage to the PRM", "experimental": "as §1", "values": [{"binder": "DGWGWDHIEIEMPYEE", "phage ELISA signal ratio": 8.36}]}, {"target": "T3, CAPN2 513-700 EF-hand_8 (domain begin residue: 513, domain end residue: 700), P17655", "T3 chain": "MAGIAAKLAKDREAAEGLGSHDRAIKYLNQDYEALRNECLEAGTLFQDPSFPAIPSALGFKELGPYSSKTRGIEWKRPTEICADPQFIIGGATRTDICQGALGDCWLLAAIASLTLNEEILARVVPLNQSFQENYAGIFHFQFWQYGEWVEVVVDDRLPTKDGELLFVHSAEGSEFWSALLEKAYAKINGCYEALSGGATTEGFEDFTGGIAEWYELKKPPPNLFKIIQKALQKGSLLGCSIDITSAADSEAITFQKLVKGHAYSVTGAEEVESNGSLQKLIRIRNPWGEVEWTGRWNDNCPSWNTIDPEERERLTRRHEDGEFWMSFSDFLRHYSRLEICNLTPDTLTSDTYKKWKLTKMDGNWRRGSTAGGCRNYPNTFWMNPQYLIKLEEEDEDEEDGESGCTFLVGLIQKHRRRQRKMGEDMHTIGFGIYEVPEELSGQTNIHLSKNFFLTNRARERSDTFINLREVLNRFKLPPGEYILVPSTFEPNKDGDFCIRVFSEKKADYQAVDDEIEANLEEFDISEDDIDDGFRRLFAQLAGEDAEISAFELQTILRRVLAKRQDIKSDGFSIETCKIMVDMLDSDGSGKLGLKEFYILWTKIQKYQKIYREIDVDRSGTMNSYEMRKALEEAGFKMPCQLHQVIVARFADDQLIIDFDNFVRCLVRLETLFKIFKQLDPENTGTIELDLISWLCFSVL", "assay": "phage ELISA signal ratio (GST-PRM binding over GST background); higher = stronger binding of peptide-phage to the PRM", "experimental": "as §1", "values": [{"binder": "ISESQIAQFVMAWMQQ", "phage ELISA signal ratio": 22.5}]}, {"target": "ARPC3 1-178 P21-Arc (domain begin residue: 1, domain end residue: 178), O15145", "assay": "phage ELISA signal ratio (GST-PRM binding over GST background); higher = stronger binding of peptide-phage to the PRM", "experimental": "as §1", "values": [{"binder": "VPEWWWQGWDPHHVVE", "phage ELISA signal ratio": 6.99}]}, {"target": "T4, BTN1A1 285-479 SPRY (domain begin residue: 285, domain end residue: 479), Q13410", "T4 chain": "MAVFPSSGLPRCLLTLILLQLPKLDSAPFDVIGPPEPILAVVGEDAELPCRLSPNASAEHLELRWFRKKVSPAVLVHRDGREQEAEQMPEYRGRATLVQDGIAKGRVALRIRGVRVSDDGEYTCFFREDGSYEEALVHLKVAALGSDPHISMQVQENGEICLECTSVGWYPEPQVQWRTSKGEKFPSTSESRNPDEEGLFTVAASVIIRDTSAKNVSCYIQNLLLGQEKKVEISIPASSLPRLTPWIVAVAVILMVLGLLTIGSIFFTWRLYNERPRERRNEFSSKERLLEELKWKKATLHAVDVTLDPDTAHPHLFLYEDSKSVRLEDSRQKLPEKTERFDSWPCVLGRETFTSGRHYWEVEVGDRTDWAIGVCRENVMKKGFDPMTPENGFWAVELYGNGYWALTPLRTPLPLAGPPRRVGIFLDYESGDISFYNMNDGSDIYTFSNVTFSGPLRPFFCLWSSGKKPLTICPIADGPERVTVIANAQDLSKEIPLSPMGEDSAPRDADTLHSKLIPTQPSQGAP", "assay": "phage ELISA signal ratio (GST-PRM binding over GST background); higher = stronger binding of peptide-phage to the PRM", "experimental": "as §1", "values": [{"binder": "VDGWWIARSEHLMQMA", "phage ELISA signal ratio": 11.9}]}, {"target": "T5, ALDOA 1-364 Glycolytic (domain begin residue: 1, domain end residue: 364), P04075", "T5 chain": "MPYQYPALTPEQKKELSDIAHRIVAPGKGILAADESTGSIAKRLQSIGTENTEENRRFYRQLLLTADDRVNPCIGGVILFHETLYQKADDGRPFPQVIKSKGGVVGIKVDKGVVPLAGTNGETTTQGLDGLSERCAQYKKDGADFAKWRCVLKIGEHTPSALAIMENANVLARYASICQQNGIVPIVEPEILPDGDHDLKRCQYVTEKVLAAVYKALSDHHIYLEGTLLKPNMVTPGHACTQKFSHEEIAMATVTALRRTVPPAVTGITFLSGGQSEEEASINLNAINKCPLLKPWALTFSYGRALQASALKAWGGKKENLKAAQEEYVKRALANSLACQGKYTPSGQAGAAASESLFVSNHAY", "assay": "phage ELISA signal ratio (GST-PRM binding over GST background); higher = stronger binding of peptide-phage to the PRM", "experimental": "as §1", "values": [{"binder": "WVYENGEWEWTFPPSA", "phage ELISA signal ratio": 17.8}]}]}
